# Source: PubChem BioAssay (Columbia University Molecular Screening Center)
# In the library only some 1% were active in any assay of this set; here they are far more common.
# HUVEC tox TNFa: toxic to HUVEC cells under TNF alpha stimulation | HUVEC TNFalpha-stimulated, Hoechst cell count, imaging | cell count reduction, % at 2 µM | actives 0.17% (n = 93,000);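 active means cell count reduction exceeding the screen mean by over 5 SD, scaled to untreated wells per plate, cut at about 78% in these data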;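 further: cells counted after 24 h of TNF alpha exposure following the 1 h pretreatment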
# VCAM1 TNFa inh: reduces TNF alpha induced VCAM1 expression in HUVEC; HUVEC TNFa-induced VCAM-1 immunofluorescence, high-content imaging; inhibition, % at 2 µM; actives 0.48% (n = 95,000); AID 802;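 active means inhibition above the batch mean plus 3 SD, with images confirmed as a hit by eye, cut at about 37% in these data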
# F-actin modifier: modifiers of cytoskeleton assembly; HUVEC TNFa F-actin phalloidin imaging, high content; inhibition, % at 2 µM; actives 0.18% (n = 91,000);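 active means inhibition above the batch mean plus 3 SD and confirmed as a hit by visual image inspection, cut at about 30% in these data, passing the limit was not always enough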
# E-sel TNF inh: blocks E-selectin expression induced by TNF alpha; AID 1246; inhibition, % at 2 µM; actives 0.71% (n = 120,000); HUVEC TNFa-induced E-selectin immunofluorescence, high content;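 active means inhibition above the batch mean plus 3 SD, and confirmed as a hit on visual image review, cut at about 43% in these data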
# A number is an active result; - = inactive; . = no result shown.
SMILES,HUVEC tox TNFa,VCAM1 TNFa inh,F-actin modifier,E-sel TNF inh
CSc1nc(=O)n2cc(C)ccc2n1,.,.,.,64
Cc1ccnc(N(C(=O)c2cccs2)C(=O)c2cccs2)c1,-,-,-,-
CCn1ccnc1C(O)c1cccc(OC)c1 (stereo not drawn),-,-,63.6,-
CCc1n[nH]c(=S)n1/N=C/c1ccc2c(c1)OCO2,-,-,-,-
CC(=O)c1cccc(NC(=O)NCc2cccnc2)c1,-,-,50.2,99.9
CN(Cc1ccccc1)C(=O)c1ccccc1NC(=O)c1ccccc1,-,-,51.3,-
Cc1ccc(S(=O)(=O)N(CC(=O)NCc2ccco2)Cc2ccc(F)cc2)cc1,.,.,100,-
Cc1ccc(CNc2ccc(S(=O)(=O)N3CCOCC3)cc2[N+](=O)[O-])cc1,.,.,.,75.8
Cc1cc(/C=C2\SC(=Nc3ccc(F)cc3)NC2=O)c(C)n1-c1ccc(S(N)(=O)=O)cc1,-,-,31.4,-
O=C(COc1cccnc1[N+](=O)[O-])NCCc1ccc(Cl)cc1Cl,.,.,.,-
Cc1ccn2cc(CCNS(=O)(=O)c3ccc(F)c(C(F)(F)F)c3)nc2c1,-,-,-,88.8
Cn1c(CNc2ccccc2)nc2ccccc21,-,-,-,.
Nc1nnnn1/N=C/C(Br)=C/c1ccccc1,-,53.6,-,-
COc1ccc(Nc2nc(C)cc(C)c2C#N)cc1OC,-,-,-,59.3
COc1cccc(NC(=O)CSc2nnc(-c3cccc(OC(C)C)c3)n2N)c1,-,-,-,-
CCOC(=O)C1=C(O)/C(=C/c2cn(CC(=O)NCC3CCCO3)c3ccccc23)SC1=Nc1ccc(C)cc1 (stereo not drawn),-,89,-,-
COc1cc(S(=O)(=O)NC2CCCC2)ccc1Cl,-,-,-,-
CC1(C)CC(=O)c2cc(C(=O)NC3CCSC3=O)c(=O)n(-c3ccccc3)c2C1 (stereo not drawn),-,-,-,-
O=C(Cn1ncc2c(=O)oc3ccccc3c21)N1CCC(N2CCCCC2)CC1,.,.,.,-
CCOC(=O)c1cc(-c2ccccc2)sc1NC(=S)Nc1cccc(C)n1,-,-,-,54
O=C(/C(=C/c1ccc(Cl)cc1)c1nc2ccccc2[nH]1)c1cccs1,-,52,-,-
C=CCNC(=S)NNC(=O)c1ccc(Br)cc1,.,.,.,63.0
CCOC(=O)N1CCN(CC(=O)Nc2ccc(Oc3ccccc3)cc2)CC1,-,-,-,-
N#CC(C#N)=C/C(C#N)=C(/N)N1CCN(c2ccc(Cl)cc2)CC1,-,-,-,97
O=C(OCC1CC(c2ccccn2)=NO1)c1ccc(Br)cc1 (stereo not drawn),.,.,.,96.0
SMILES,HUVEC tox TNFa,VCAM1 TNFa inh,F-actin modifier,E-sel TNF inh
O=C1C2CCCN2C(c2ccccc2)N1c1nccs1 (stereo not drawn),-,-,-,85
COCCNC(=O)C(c1cccs1)N(Cc1cccs1)C(=O)Cn1nnc2ccccc21 (stereo not drawn),-,-,32.3,-
CC(=O)NC(CCCNC(=S)NC1CCCCC1)C(=O)O (stereo not drawn),.,.,.,-
CCn1cc(C(=O)NCc2ccco2)c(=O)c2cc(S(=O)(=O)N3CCc4ccccc4C3)ccc21,-,-,-,100.0
N#Cc1c(N)nc(SCC(=O)NCc2ccc3c(c2)OCO3)c(C#N)c1-c1cccs1,-,-,60,-
Cc1nnc(SCC(=O)NCc2ccco2)n1Cc1ccccc1,-,-,-,-
S=c1[nH]nc(COc2ccc(Cl)cc2)n1Cc1ccco1,.,.,.,-
CC(=O)N[C@@H](Cc1c[nH]c2ccccc12)C(=O)OCC(=O)Nc1ccc(S(=O)(=O)N(C)C)cc1,.,.,.,74.8
CCOC(=O)/C=C/S(=O)(=O)c1ccc(NC(C)=O)cc1,-,-,-,76
COC(=O)CN1C(=S)N(c2ccc(Cl)cc2)C(=O)C1CC(=O)Nc1ccc(Cl)cc1 (stereo not drawn),.,.,.,57
CCNC(=O)NC(=O)C(C)Sc1ncc(C(F)(F)F)cc1Cl (stereo not drawn),.,.,.,-
CN(C)/C=C/C1=CC(=O)CC(C)(C)C1,.,.,.,-
CCCS(=O)(=O)N1CCC(C(=O)NCCCOC)CC1,-,-,-,100.0
CCC(=O)Nc1ccc(NC(=O)c2ccccc2Cl)nc1,-,-,-,-
CCCn1nnc(NC(=O)c2cccc(OCC)c2)n1,-,-,-,-
CCNc1nc(NCC)n2c(SCc3nc4ccccc4c(=O)[nH]3)nnc2n1,-,-,-,-
CCOC(=O)c1ccc(NC(=O)CN2CCN(c3ccccc3)CC2)cc1,.,.,.,-
CCn1c(-c2cc3c(C(F)(F)F)nn(C)c3s2)n[nH]c1=S,-,-,-,-
CCCCNC(=O)COc1ccccc1[N+](=O)[O-],.,.,.,-
CCCOc1nc2c(c(=O)n(C)c(=O)n2C)n1Cc1cccc2ccccc12,-,-,-,.
Cc1ccc(N(C)C(=O)n2cnc3ccccc32)cc1,.,.,.,-
CN(C)c1ccc(C(=O)c2ccc(N(C)C)c3ccccc23)cc1,83.6,98.9,-,-
O=C(COc1ncnc2sccc12)N1CCc2ccccc2C1,-,-,-,-
CCC(C)Nc1nc(OC(C(F)(F)F)C(F)(F)F)nc(OC(C(F)(F)F)C(F)(F)F)n1 (stereo not drawn),-,-,-,43.5
Cc1ccc(S(=O)(=O)N2CCCCC2)cc1NC(=O)C1CCCO1 (stereo not drawn),.,.,.,-
SMILES,HUVEC tox TNFa,VCAM1 TNFa inh,F-actin modifier,E-sel TNF inh
COCCCNC(=S)NC1CC2CCCC(C1)N2Cc1ccco1 (stereo not drawn),-,-,68,-
CCCCOc1ccc(C(C)NC(=O)C2CCCN(S(=O)(=O)CCC)C2)cc1 (stereo not drawn),.,.,.,-
CN(CC(=O)Nc1ccc(Cl)cc1)c1ccc(S(=O)(=O)N2CCCCC2)cc1[N+](=O)[O-],.,.,.,62
Cc1ccc(C(=O)c2cc([N+](=O)[O-])ccc2N2CCOCC2)c(C)c1,-,78.7,-,-
CC1C/C(=C/c2ccccn2)C(=O)/C(=C/c2ccccn2)C1 (stereo not drawn),.,.,.,100
COC(=O)Sc1nc(N2CCOCC2)c2c(c1C#N)CC(C)(C)OC2,-,41,-,.
CN1Cc2cc(C(=O)c3cc(Cl)cc(CSc4ncccn4)c3O)cnc2NC1=O,-,96,-,-
Cc1ccccc1NC(=O)Cn1nc(-c2ccccc2)nc1-c1ccccc1,-,-,-,-
COCC(=O)NC1CC2CCC(C1)N2C(=S)Nc1ccccc1C(=O)OC (stereo not drawn),.,.,.,-
N#CC1=C(N)Oc2cc(O)ccc2C1c1cccs1 (stereo not drawn),-,-,-,-
N#Cc1c(SCc2nc3ccccc3[nH]2)nc2c(c1C(F)(F)F)CCC2,-,-,-,-
C=CCNC(=O)/C=C/c1cccs1,.,.,.,93.9
O=C(Cc1ccccc1)NCCC1=CCCCC1,.,.,.,-
COc1ccc(OC)c(NC(=O)C(=O)NNC(=O)c2cccs2)c1,.,.,.,-
CCCC(C)NC(=O)c1ccc(C2SCC(=O)N2Cc2ccco2)cc1 (stereo not drawn),-,-,-,-
CCOc1ccc2[nH]c(C)c(CN3CCOCC3)c(=O)c2c1,-,-,76,.
Nc1ccc2c3c(cccc13)CC2,-,-,50.8,.
COc1cc(C2Nc3ccc4ncccc4c3C3=C2C(=O)CCC3)cc(OC)c1O (stereo not drawn),-,91.2,-,-
O=C(/C=C/c1ccccc1)N1CCC(Cc2ccccc2)CC1,.,-,-,92
CC(C)OC(=O)c1cccc(C(=O)Nc2cccc(NC(=O)c3cccc(C(=O)OC(C)C)n3)n2)n1,.,.,.,-
O=C(Cn1cccc1C(=O)c1ccccc1)NCc1ccco1,-,-,-,.
